Screening data as filed in PubChem.
Only some compounds are listed: those with a hit (about 4.3% of all), similar ones and a draw of the others.
uPA generation: blocks generation of uPA at the cell surface. cell surface uPA generation assay, qHTS. Potency, µM (series often up to 38.3 µM), for the others: top-dose activity change, negative = inhibition, actives largely listed as inhibitors. 330,000 compounds, 0.31% hits; active = well fitted inhibition curve with a large enough effect; inconclusive = small, poorly fitted or top-dose-only effect; inactive = no such curve, though single readings can be large or run the other way; tested in mouse RAW 264.7 cells; note: potency is the fitted concentration of half-maximal effect; % is set by controls: 0 for no effect and ±100 for the full control effect; nearly all actives have a fitted effect of over 55% in size
MCF10A rerep: DNA re-replication induction in MCF 10a cells; Potency, µM (highest dose often 46.1 µM), inactives show top-dose activity, positive = re-replication, usual class: activators; 350,000 compounds, 2.9% hits; AID 624296; MCF 10A DNA re-replication, Hoechst nuclear intensity, 48 h; note: potency is the fitted concentration of half-maximal effect; % of control where 0% means no effect; nearly all actives have a fitted effect of over 50% in size
SW480 rereplic: DNA re-replication induction in SW480 cells; SW480 DNA re-replication, Hoechst DNA content imaging, 48 h; Potency, µM (top dose mostly 46.1 µM), for inactives: at the highest dose re-replication activation, usual class: activators; 340,000 compounds, 1.8% hits; AID 624297; note: potency is the fitted concentration of half-maximal effect; % of control where 0% means no effect; nearly all actives have a fitted effect of over 55% in size
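Image-based read-out: total Hoechst fluorescence of nuclei (405 nm excitation, 500-530 nm emission), with hits raising the fraction of high-intensity nuclei. SW480 colon cells incubated 48 hr with compounds at 37 C.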
Giardia killer: kills Giardia lamblia. Giardia lamblia trophozoite viability. AID 540267. 340,000 compounds, 0.15% hits. activity change, % at 7.66 µM, hits read low; in the data active = activity change below about -80%; inconclusive = between about -30% and that limit;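 note: parasites exposed to compound for two days anaerobically before the ATP read; % is set by controls: 0 for no effect and ±100 for the full control effect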
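Luminescent ATP signal served as the viability read-out, measured 15-30 min after adding ATP detection reagent to trophozoites that had been incubated with compounds for 48 hrs at 37 deg C anaerobically at 100 cells/well.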
Active calls of the source: *; u = inconclusive; x = not tested or not shown. Unless noted, calls come from the whole dose curve; as a rule, active = well fitted activation curve with a large enough effect; inconclusive = small, poorly fitted or top-dose-only effect; inactive = no such curve, though single readings can be large or run the other way.

SMILES | uPA generation | MCF10A rerep | SW480 rereplic | Giardia killer
COc1ccc(CC(=O)Nc2ccc(S(=O)(=O)N3CCC(C)CC3)cc2)c(OC)c1 | -13% | u | -9% | 1
COc1ccccc1-c1nn2c(-c3cc(C)[nH]n3)nnc2s1 | x | x | x | 20
CC(C)c1ccc(NC(=O)[C@H](Cc2c[nH]c3ccccc23)NC(=O)[C@@H]2Cc3ccccc3CN2)cc1 | -8% | 21µM* | u | 0
CC1(C)OC(=O)C2(Cc3ccccc3N3CCC(c4ccccc4)CC32)C(=O)O1 (centres undefined) | x | x | x | -14
C[n+]1c2n(c3ccccc31)N=C(c1ccc(Cl)cc1)CS2 | -13% | 14% | u | -11
Cc1ccc(-n2cc(CN3CCN(Cc4nccn4C)CC3)c(-c3cccc(C)c3)n2)cc1 | -4% | 6% | 17% | -21
COCCn1c(=O)[nH]c(=O)c2c1nc(-c1ccc(-c3ccc(Cl)cc3[N+](=O)[O-])o1)n2Cc1ccccc1 | -9% | 5.2µM* | u | 10
CCc1nnc(NS(=O)(=O)c2ccc(NC(=S)NC(=O)c3ccc(OC)c(OC)c3)cc2)s1 | 29% | u | 18µM* | -3
CCOc1cc(Br)cc(/C=C2\SC(=Nc3ccccc3)NC2=O)c1O | -25% | 8.2µM* | -1% | -17
O=S(=O)(c1ccc(F)c(Cl)c1)N1CCN(C/C=C/c2ccccc2)CC1 | 8% | u | -4% | -5
O=C(NCc1ccccc1)c1cccc(NC(=O)C2CC2)c1 | -1% | u | -9% | -14
COc1cc(C(=O)NCC(c2cccs2)N2CCOCC2)cc(Br)c1OCc1ccccc1 (centres undefined) | u | u | 26% | 27
Cc1ccccc1N1C(=O)CC(Sc2nnc(-c3ccccc3)o2)C1=O (centres undefined) | -11% | u | 16µM* | 7
Cc1ccc(S(=O)(=O)Nc2cccc3ncccc23)s1 | -6% | 4.6µM* | u | -1
COc1ccccc1C(=O)CSc1nccn1C | 1% | 0% | -14% | 11
CN(Cc1ccccc1)CC(O)COc1ccc(CNCc2ccc(Cl)s2)cc1 (centres undefined) | -11% | 16µM* | 21µM* | 20
COc1ccc2c(-c3ccccc3)cc3nnnn3c2c1 | -14% | 2.6µM* | 132% | 6
CC1(C)OC(=O)C2(Cc3ccc(Cl)cc3N3CCCCC32)C(=O)O1 (centres undefined) | x | x | x | 8
CC(C)c1csc(CN2CCC(N3CCC(C(=O)NCC4CCCO4)CC3)CC2)n1 (centres undefined) | -2% | -2% | -17% | -11
NC(=O)c1cccc(CS(=O)(=O)c2ccc(Cl)cc2)c1 | 5% | -2% | u | 1
c1ccc(-c2ccc(C3=Nn4c(nnc4-c4cc(-c5ccccc5)n[nH]4)SC3)cc2)cc1 | x | 15µM* | u | 0
CC1(c2ccc([N+](=O)[O-])cc2)Nc2ccccc2S1 (centres undefined) | -3% | 9% | -1% | -21
CCOc1ccc(Br)cc1CC(=O)O | 2% | 3% | 1% | 1
COc1ccc(OC)c(-c2cc(-c3cccnc3)nc(N)c2C#N)c1 | -6% | 12µM* | 6.5µM* | 2
C=CCOc1ccc(C2CC(C)=NN2c2ccccc2)cc1 (centres undefined) | 1% | 21µM* | u | -12
SMILES | uPA generation | MCF10A rerep | SW480 rereplic | Giardia killer
Cc1ccc(S(=O)(=O)c2c(C)nn(C(C)(C)C)c2OC(=O)c2cccs2)cc1 | -9% | 18µM* | -5% | -7
C[C@@H]1CN([C@@H](C)CO)C(=O)c2cccc(NC(=O)Nc3ccccc3)c2O[C@H]1CN(C)C(=O)Nc1cccc2ccccc12 | -8% | -8% | 2% | -3
CC1=N/C(=C/c2cc(Br)cc(Br)c2O)C(=O)O1 | 2% | 6% | -5% | -16
COc1ccccc1NC(=O)COC(=O)Cn1cnc2c1c(=O)n(C)c(=O)n2C | 1% | 7% | -5% | 2
COc1ccc(N2COC3c4cccc5cccc(c45)C32)cc1 (centres undefined) | 0% | 23µM* | 1% | -24
CCOC(=O)N1CCN(c2c(F)cc3[nH]c(=S)[nH]c3c2Br)CC1 | x | 8.2µM* | u | 26
Cn1c2ccccc2c2cc(C(=O)NNC(=O)CCl)sc21 | -11% | 21µM* | u | 3
Oc1ccc(CNc2ccc(F)cc2)c2cccnc12 | -3% | 23µM* | u | 8
COc1cc(C(c2c(C)[nH][nH]c2=O)c2c(C)[nH][nH]c2=O)ccc1OCc1ccc([N+](=O)[O-])cc1 | -2% | 21µM* | u | -20
CCOc1ccc(-c2c(C(=O)N/N=C/c3ccc(Cl)cc3)nnn2-c2nonc2N)cc1 | 5% | -4% | -9% | -18
COc1ccc(-c2cn3ccccc3n2)cc1 | 2µM* | -1% | -5% | u
